{
  "source": "PubChem BioAssay (NCI)",
  "note": "Compounds without any hit were thinned out: in the full panel of roughly 79,000, 15% have a hit. Calls of active or inactive are those of the source. Rule as the data show it: active = growth inhibition above about 70%; inactive = the rest.",
  "data": [
    {"assay": "NCI Yeast Anticancer Drug Screen. Data for the rad50 strain (AID 155);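 also: 0% = growth of vehicle-only cultures of the same strain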", "settings": "S. cerevisiae rad50 strain growth inhibition; at 50.0 µM; hits give high values", "in_short": "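Relative growth inhibition (compound vs vehicle) was measured in yeast with a defined repair-gene alteration.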", "values": [
      {"smiles": "COC(=O)NCP(=O)(CNC(=O)OC)CNC(=O)OC", "growth inhibition": "13.8% (inactive)"},
      {"smiles": "O=C(N/N=C/c1ccc(O)cc1)C1CCCO1", "note": "(configuration not stated)", "growth inhibition": "2.9% (inactive)"},
      {"smiles": "Cc1ccccc1NC(=O)C(=O)Cc1nc2ccccc2s1", "growth inhibition": "14.8% (inactive)"},
      {"smiles": "NS(=O)(=O)c1ccc(Nc2c3ccccc3nc3ncccc23)cc1", "growth inhibition": "-6.85% (inactive)"},
      {"smiles": "CSc1ccc(Nc2ncnc(N)n2)cc1", "growth inhibition": "19.9% (inactive)"},
      {"smiles": "CC1(C)OC1(C(=O)C=[N+]=[N-])c1ccccc1", "note": "(configuration not stated)", "growth inhibition": "-14.8% (inactive)"},
      {"smiles": "COC(=O)CCc1c(C)[nH]c(C(=O)OC(C)(C)C)c1C", "growth inhibition": "-9.45% (inactive)"},
      {"smiles": "COc1cc(NCCNCC(C)(C)C)c2ncccc2c1", "growth inhibition": "11.7% (inactive)"},
      {"smiles": "N#CCCNC1CCCCC1", "growth inhibition": "2.95% (inactive)"},
      {"smiles": "CC(=NNC(=S)Nc1ccccc1)c1cccc(C(C)=NNC(=S)Nc2ccccc2)n1", "growth inhibition": "-7.4% (inactive)"},
      {"smiles": "CC12CCC(=O)C=C1CCC1C2C(=O)CC2(C)C1CCC2(O)C(=O)Cn1c(=O)[nH]cc(F)c1=O", "note": "(configuration not stated)", "growth inhibition": "5.95% (inactive)"},
      {"smiles": "COc1cc(C2c3cc4c(cc3OC(N3CCCCC3)C2C)OCO4)cc(OC)c1O", "note": "(configuration not stated)", "growth inhibition": "1.45% (inactive)"},
      {"smiles": "CC(=O)NC(Cc1cc(I)c(OC(C)=O)c(I)c1)C(=O)O", "note": "(configuration not stated)", "growth inhibition": "-4.85% (inactive)"},
      {"smiles": "C=CCCC1CN2CCc3cc(OC)c(OC)cc3C2CC1=O", "note": "(configuration not stated)", "growth inhibition": "15.3% (inactive)"},
      {"smiles": "c1ccc2cc(SSc3ccc4ccccc4c3)ccc2c1", "growth inhibition": "-30.1% (inactive)"},
      {"smiles": "CCCCCC(=C/c1ccccc1)/C=N/N1CCN(/N=C/C(=C/c2ccccc2)CCCCC)CC1", "growth inhibition": "32.1% (inactive)"},
      {"smiles": "Cc1cc2nc(N3CCCCC3)n(C3OC(CO)C(O)C3O)c2cc1C", "note": "(configuration not stated)", "growth inhibition": "11% (inactive)"}
    ]}
  ]
}
